Assay results: PubChem BioAssay

Assay: binders of probe aFST on microarray, primary screen, stem cell growth factor project, biochemical, small-molecule microarray, fluorescence 635/667 (AID 1086);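 note: score merges 667 nm fluorescence with signal-to-noise of each printed compound spot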
Conditions: higher = more signal

| SMILES | composite z-score |
| --- | --- |
| CCCCC=C[C@@H](NC(=O)c1ccco1)c1ccccc1 | 0.199 |
| C=CCC(OC(C)=O)[C@@H]1[C@@H](N(Cc2cccc3ccccc23)C(=O)c2cccc3ccccc23)c2cc(OCCCO)ccc2N1C(=O)c1ccc2ccccc2n1 (stereo partly drawn) | 0.0846 |
| COc1ccc([Si](C)(C)[C@H]2[C@H](CCn3cc(CCO)nn3)O[C@@]3(C(=O)N(Cc4ccc(N5CCOC5=O)cc4)c4ccccc43)[C@@H]2C)cc1 | 0.147 |
| CC(=O)Nc1cc(Br)ccc1C(=O)O | 0.353 |
| CN1CCC(CCCO)=CC1c1ccc(CN2CCCC2)cc1 (stereo not drawn) | 0.612 |
| COCCOC(=O)N1C(=O)[C@@]2(c3ccccc31)[C@H](C(=O)Nc1nc3ccccc3s1)[C@H]1C(=O)O[C@H](c3ccccc3)[C@H](c3ccccc3)N1[C@@H]2c1ccc(OCCO)cc1 | 0.381 |
| COC(=O)c1ccc(C(O)C2C=CC3C(=O)N(C)C(=O)C3N2NC(=O)OC(C)(C)C)o1 (stereo not drawn) | 0.76 |
| O=C1OCCC=C[C@H]2OC34C=CCN(Cc5ccccc5)C(=O)[C@H]3N(CCCCCCO)C(=O)[C@@H]4C12 (stereo partly drawn) | -0.26 |
| CC(C)N1C(=O)c2ccccc2[C@@H](C(=O)NCCCN(C)C)[C@@H]1c1ccc(CO)cc1 | 0.908 |

Assay: binders of probe aHhip on microarray, primary screen, stem cell growth factor project, biochemical, small-molecule microarray, fluorescence 635/667 (AID 1087);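 note: score merges spot fluorescence at 667nm with spot signal to noise ratio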
Conditions: higher = more signal

| SMILES | composite z-score |
| --- | --- |
| Cc1ccc(S[C@]2(C(=O)NCc3ccccc3)CC(=O)N(Cc3ccccc3)[C@@H]2c2ccc(CO)cc2)cc1 | -0.169 |
| C=C(C(=O)CC[C@H](OC(C)=O)c1ccc(OCCO)cc1)C(C)C | 0.174 |
| Cc1ccc(S[C@]2(C(=O)NCC(C)C)CC(=O)N(Cc3ccccc3)[C@@H]2c2ccc(CO)cc2I)cc1 | -0.0427 |
| O=C1N(CCS(=O)(=O)c2ccccc2)c2ccccc2C[C@@]12COC(c1ccc(OCCCO)cc1)=N2 | 0.075 |
| CCOC(=O)C[C@H]1[C@H](OC(=O)c2ccc(-c3ccccc3)cc2)[C@@H](NC(=O)Cc2ccc(OC)cc2)c2cc(OCCCO)ccc2N1C(=O)c1ccc2ccccc2n1 | -0.0645 |
| C=CCNC(=O)[C@@H]1[C@H]2C(=O)O[C@H](c3ccccc3)[C@H](c3ccccc3)N2[C@H](c2ccc(OCCO)cc2)[C@@]12C(=O)Nc1ccccc12 | -0.513 |
| COCCOC(=O)N1C(=O)[C@@]2(c3cc(C#CCNC(N)=O)ccc31)[C@H](c1ccccc1OCCO)N1[C@H](c3ccccc3)[C@H](c3ccccc3)OC(=O)[C@H]1[C@@H]2C(N)=O | -0.284 |
| COC(=O)[C@@]1(Cc2ccc(F)cc2)[C@H]2c3cc(C(=O)N4CCCC4)n(Cc4cccc5ccccc45)c3C[C@H]2CN1C(=O)c1ccccc1 | 0.762 |
| CC(C)CNC(=O)[C@@]1(c2ccc([N+](=O)[O-])cc2)CC(=O)N(CC23CC4CC(CC(C4)C2)C3)[C@@H]1c1ccc(CO)cc1 | 0.075 |
| CC1=C2[C@@H](CCc3ccccc3)OB(O)C[C@@H]2n2c(=O)n(-c3ccccc3)c(=O)n2C1 | -0.34 |
| CCOC(=O)C[C@H]1[C@H](OC(=O)Cc2ccc3c(c2)OCO3)[C@@H](NC(=O)C2CCCCC2)c2cc(OCCCO)ccc2N1C(=O)Cc1ccc(OC)cc1 | 0.0515 |
| O=C(CS)NCCCCCCNC(=O)[C@H]1C[C@H]2C(=O)NCC(=O)N2[C@H]1c1ccc(O)cc1 | 0.0201 |
| C[N+](C)(C)CCCCCCNC(=O)[C@H]1C[C@H]2C(=O)N3CCC[C@H]3C(=O)N2[C@H]1c1ccc(O)cc1 | -0.0618 |
| C[C@H]1NC(=O)[C@H](Cc2ccccc2)NC(=O)[C@@]23C(=O)N[C@@H](Cc4ccccc4)C2[C@H](C)[C@@]2(C)O[C@H]2C3/C=C/C/C=C\CNC1=O (stereo partly drawn) | 0.238 |
| CS(=O)(=O)CCOC(=O)C1=CC(c2ccc(CO)cc2)=CC(C2CC2)N(Cc2cc3c(cc2Br)OCO3)C=C1C(=O)OCCS(C)(=O)=O (stereo not drawn) | 0.245 |
| [N-]=[N+]=NCc1ccccc1C[C@@]1(C(=O)N2CCOCC2)N=C(c2ccc(OCCCO)cc2)O[C@@H]1c1ccccc1CN=[N+]=[N-] | 0.156 |
| CN1C=C(C(=O)OCCS(C)(=O)=O)C(C(=O)OCCS(C)(=O)=O)=CC(CCCO)=CC1C1CC1 (stereo not drawn) | -0.0618 |
| C=CCOC(=O)[C@H]1[C@@H]2C(=O)O[C@@H](c3ccccc3)[C@@H](c3ccccc3)N2[C@@H](c2ccc(OCCOC(=O)[C@@H]3C[C@@H]4C(=O)NCC(=O)N4[C@@H]3c3ccc(O)cc3)cc2)[C@]12C(=O)Nc1ccccc12 | -0.0237 |
| O=C1C=CC(=O)[C@@H]2CC(COc3ccccc3)=C3[C@@H](CCc4ccccc4)OB(O)C[C@@H]3[C@H]12 | 0.176 |
